According to PubChem BioAssay (Tox21):
Results filed as inconclusive are left out. The source made the active and inactive calls. The call rests on the fitted dose curve; in most records, active means well fitted curve in the direction sought with a large enough effect in the repeat runs; inconclusive means weak or mixed curves; inactive means no such curve, though single readings can be large; an effect the other way counts as inactive or inconclusive.

Assays:
[1] = A CellTox Green Cytotoxicity Assay to monitor cytotoxicity in HepG2 cells - 0 hour (AID 1224882); further: nearly all actives have a fitted effect of over 35% in size; further: potency means the concentration at half of the fitted maximal effect
In short: (§1)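 HepG2, 600 cells/well premixed w/ CellTox Green; 5 h settle, 37 C/5% CO2; pintool cpd add (DMSO); 37 C, 40 h; fluorescence read at 0, 8, 16, 24, 32, 40 h.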

[2] = A CellTox Green Cytotoxicity Assay to monitor cytotoxicity in HEK293 cells - 8 hour (AID 1224884); further: nearly all actives have a fitted effect of over 35% in size; further: potency means the concentration at half of the fitted maximal effect
In short: (§2)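 Read-out: fluorescence of a cell-impermeant cyanine dye staining DNA of dead cells, proportional to cytotoxicity. HEK293, 600 cells/well with reagent, compound (23 nL DMSO) added after 5 h; reads at 0, 8, 16, 24, 32, 40 h.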

[3] = qHTS RealTime-Glo MT Cell Viability Assay in HepG2 cells - 16 hour (AID 1224885); further: nearly all actives have a fitted effect of over 50% in size; further: potency means the concentration at half of the fitted maximal effect
In short: (§3)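 Tox21 10K library screened in qHTS format on HepG2 cells carrying RealTime-Glo reagents. Compounds were added after a 5 h preincubation, and the luminescent signal from continuous culture was measured repeatedly during 40 h treatment.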

[4] = qHTS RealTime-Glo MT Cell Viability Assay in HEK293 cells - 24 hour (AID 1224886); further: nearly all actives have a fitted effect of over 50% in size; further: potency means the concentration at half of the fitted maximal effect
In short: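 Luminescence generated by NanoLuc from substrate produced by living HEK293 cells served as the viability signal. Each value reflects the reading at its stated time point during continuous 40 h compound exposure at 37 C.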

[5] = A CellTox Green Cytotoxicity Assay to monitor cytotoxicity in HEK293 cells - 16 hour (AID 1224888); further: nearly all actives have a fitted effect of over 35% in size; further: potency means the concentration at half of the fitted maximal effect
In short: as §2

[6] = qHTS RealTime-Glo MT Cell Viability Assay in HepG2 cells - 0 hour (AID 1224889); further: nearly all actives have a fitted effect of over 50% in size
In short: as §3

[7] = qHTS assay to identify small molecule antagonists of the estrogen receptor alpha (ER-alpha) signaling pathway using the BG1 cell line in the presence of 0.1 nM 17-beta-estradiol - cell viability counter screen (AID 1259241); further: nearly all actives have a fitted effect of over 40% in size; further: potency means the concentration at half of the fitted maximal effect
In short: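 VM7Luc4E2 cells (endogenous full-length ER-alpha, 4xERE-luciferase), cultured 5 days in charcoal-stripped serum, exposed to compounds with 0.1 nM 17beta-estradiol (final) for 22 hr at 37C. Viability read in same wells as live-cell protease fluorescence after 30 min.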

[8] = qHTS RealTime-Glo MT Cell Viability Assay in HEK293 cells - 8 hour (AID 1224887); further: nearly all actives have a fitted effect of over 50% in size; further: potency means the concentration at half of the fitted maximal effect
In short: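 Luminescence readout at each listed time point; HEK293, 600 cells/well, RealTime-Glo MT reagent added with cells; compounds pinned (23 nL in DMSO) after 5 h at 37 C; continuous culture at 37 C.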

[9] = A CellTox Green Cytotoxicity Assay to monitor cytotoxicity in HepG2 cells - 8 hour (AID 1224890); further: nearly all actives have a fitted effect of over 45% in size; further: potency means the concentration at half of the fitted maximal effect
In short: as §1

Measured: Potency

c1cc(OCC2CO2)cc(OCC2CO2)c1 (stereo unspecified)
active: [4] 24.4 µM
not listed: [8] | [9]
inactive: all other assays above

CC(=O)Oc1ccc(C2(c3ccc(OC(C)=O)cc3)Oc3ccccc3NC2=O)cc1
not listed: [5] | [6]
inactive: all other assays above

O=S(=O)(O)CCCN1CCOCC1
inactive: all assays above

CCN(CC)c1ccc(N)cc1
active: [3] 50.3 µM | [4] 22.5 µM | [7] 17.7 µM
not listed: [8]
inactive: all other assays above

COC(=O)[C@]1(C)CCC[C@@]2(C)[C@H]1CC=C1C=C(C(C)C)CC[C@@H]12
active: [1] 24.5 µM | [2] 38.9 µM | [5] 38.9 µM
not listed: [9]
inactive: all other assays above

COc1cccc(O)c1
not listed: [9]
inactive: all other assays above

C/C=C/CO
inactive: all assays above

COc1ccc(-n2nc(CCC(=O)N(C)O)cc2-c2ccc(Cl)cc2)cc1
not listed: [4] | [6]
inactive: all other assays above

Cc1ccc(CCn2c3c(c4cc(Cl)ccc42)CN(C)CC3)cn1
active: [4] 9.52 µM
inactive: [1] | [2] | [3] | [5] | [9]

CCN(CC)CCOc1ccc(C(O)(Cc2ccc(Cl)cc2)c2ccc(C)cc2)cc1 (stereo unspecified)
inactive: [1] | [2] | [7]
active: [3] 23.9 µM | [8] 21.3 µM

O=C1NCN(c2ccccc2)C12CCN(CCCC(c1ccc(F)cc1)c1ccc(F)cc1)CC2
inactive: [1] | [2] | [6]
active: [3] 7.56 µM | [4] 19 µM | [9] 10.7 µM | [7] 13.3 µM
